# Bioassay records from PubChem.
# This is a sample that favours compounds with a hit; in the whole collection about 1.5% have one here.
# ANO1 block – inhibitors of mouse TMEM16A calcium-activated chloride channel. HEK293 TMEM16A/YFP iodide influx fluorescence, ionomycin. normalized B-score (activity score, 25-100; higher = stronger inhibition) at 10 µM. actives 1.2% (n = 310,000);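 active means ratio plate-corrected score three or more library SD toward inhibition, starting fluorescence score within five deviations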;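 further: score derived from kinetic fluorescence span divided by baseline fluorescence per well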
# DAGLB inh – blocks human DAGLB lipase activity. AID 504411. inhibition, % at 5.17 µM. Q8NCG7. HEK293T DAGLB membrane lysate, EnzChek fluorogenic substrate. actives 0.059% (n = 340,000); in the data active means inhibition above about 34%;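 further: 0% = enzyme with vehicle and 100% = wells lacking enzyme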
# TMEM16A act – activates or potentiates the mouse TMEM16A chloride channel. Q8BHY3. HEK293 TMEM16A/YFP-H148Q/I152L, iodide quench fluorescence; stronger effect = lower value. B-score at 10 µM. actives 0.3% (n = 340,000). AID 623877;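 active means fluorescence-ratio B-score plate-corrected deviation score at least 3 library SD below zero, with starting fluorescence score within 5 deviations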;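 further: channel opened by trigger with iodide after compound preincubation; score built on the fluorescence ratio of max minus min over baseline; more negative score means more quench and so TMEM16A activation or potentiation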
# ABCB6 inh MLPCN – blocks the human ABCB6 transporter; Q9NP58; actives 0.19% (n = 360,000); AID 602162; K562-ABCB6 porphyrin accumulation, flow cytometry, 1 h; stronger effect = lower value; fluorescence ratio to DMSO, % at 10 µM;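 active means fluorescence ratio to DMSO below 75%, the collection mean minus 3 SD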;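 further: signal is porphyrin accumulated inside mitochondria; 100% equals median channel fluorescence of DMSO control wells; lower ratio means ABCB6 inhibition with less porphyrin fluorescence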
# hiPSC survival – hiPSC single-cell survival enhancement. AID 602274. actives 0.044% (n = 360,000). ATPlite luminescence; 100% = ROCK inhibitor wells, 0% = DMSO. survival enhancement, % at 20 µM; in the data active means survival enhancement above about 18%;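 further: cells exposed to compounds for 16 hours before the ATP read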
# ABCB6 blocker 1 – human ABCB6 transporter inhibition | K562-ABCB6 porphyrin accumulation, flow cytometry, 1 h; stronger effect = lower value | shares compounds with ABCB6 inh MLPCN | ratio response (% of DMSO), % at 10 µM | 700 tested, under 10 active | AID 602430;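 active means repeat-averaged ratio response below 75% of DMSO, the collection mean minus 3 SD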;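 further: median porphyrin fluorescence at 575 nm with 488 nm excitation from mitochondria; lower ratio means less porphyrin signal so ABCB6 inhibition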
# Starred values were filed as active, the others as inactive; i = inactive; nt = no result shown.
SMILES,ANO1 block,DAGLB inh,TMEM16A act,ABCB6 inh MLPCN,hiPSC survival,ABCB6 blocker 1
O=[N+]([O-])c1ccc(Nc2ccccc2)c2nonc12,i,27,i,99,1,nt
Cc1ccc(CN(C(=O)c2csnn2)C(C(=O)NC2CCCC2)c2ccco2)cc1 (stereo unspecified),i,1,i,73*,0,99
CCOC(=O)C1=C(C)NC(C)=C(C(=O)OCC)C1C(=O)OCC(=O)N(C)Cc1ccccc1,nt,0,i,74*,-1,99
CCCCCCCCN1[C@@H](CC(=O)OC)c2cc(F)ccc2S1(=O)=O,i,-10,i,94,-2,nt
O=C(c1cccs1)N(Cc1ccc(Cl)cc1)C1CCS(=O)(=O)C1 (stereo unspecified),i,2,i,101,0,nt
Cc1cc(C)c2nc(NNC(=O)c3ccc(S(=O)(=O)N4CC(C)CC(C)C4)cc3)sc2c1 (stereo unspecified),i,-13,i,94,0,nt
Cc1ccc(S(=O)(=O)C(C#N)c2nc3ccccc3nc2N2CCN(C)CC2)cc1C (stereo unspecified),i,-1,i,102,1,nt
Cc1ccc(S(=O)(=O)N(CC(=O)O)Cc2ccco2)cc1,i,-3,i,98,-1,nt
Cc1ccc(OCC(=O)Oc2ccc(C(C)C)cc2)cc1,i,-7,i,94,0,nt
Cc1cccc(N(Cc2ccccc2)C(=O)Cc2ccc(S(=O)(=O)N3CCOCC3)s2)c1,i,-1,i,94,0,nt
Cc1nc2c(C(=O)NCc3ccco3)cnn2c(C)c1Cc1ccc(F)cc1Cl,i,-3,i,72*,0,100
O=S(=O)(NC1C2CC3CC(C2)CC1C3)c1ccc(F)cc1 (stereo unspecified),nt,0,i,98,1,nt
COc1cc(-c2nnc(CSc3nnc(Nc4ccc(C(C)C)cc4)s3)o2)cc(OC)c1OC,i,3,i,74*,-1,99
CC(C)c1ccccc1-n1cc[nH]c1=S,i,0,i,90,0,nt
CC(=O)Nc1cccc(-c2ccnc3c2CC(C)(C(=O)Nc2ccc4c(c2)OCO4)O3)c1 (stereo unspecified),nt,nt,nt,105,-2,102
CCOc1ccc2nc(NC(=O)C3=NN(c4ccccc4)C(=O)CC3)sc2c1,i,-1,i,74*,2,100
O=C(Nc1ccc(Oc2cccc(C(F)(F)F)c2)nc1)c1ccco1,i,-2,i,97,0,nt
CCOc1ccc(NC(=O)NNC(=O)c2cccnc2)cc1,i,-2,i,98,0,nt
CC1CCN(c2ccc3nnc(CCC(=O)NC(C)C)n3n2)CC1,i,0,nt,97,0,91
C[C@@H]1CN([C@H](C)CO)C(=O)CCCn2cc(nn2)CO[C@H]1CN(C)C(=O)c1cc(-c2ccccc2)on1,nt,-3,nt,95,1,nt
COc1ccc(OC)c(C(C)NC(=O)Nc2ccccc2)c1 (stereo unspecified),i,-4,i,72*,-1,101
Cc1c(NC(=O)c2cc3c(=O)n4ccccc4nc3s2)c(=O)n(-c2ccccc2)n1C,i,2,i,93,0,nt
COCCNC(=O)CCc1nnc2ccc(N3CCC(C)CC3)nn12,i,3,i,96,0,101
COc1ccc(CC(N)c2csc(NC(=O)c3ccccc3)n2)cc1 (stereo unspecified),nt,nt,nt,71*,-3,103
CCOC(=O)c1ccc(S(=O)(=O)N2CC(=O)Nc3ccccc32)cc1,i,4,i,68*,0,106
Cc1ccc(F)c(S(=O)(=O)NC(=O)C2(C)CCN2C(=O)Cc2ccc(Cl)cc2Cl)c1 (stereo unspecified),nt,nt,nt,98,1,nt
CCCNC(=O)C1(C)CCCN(C(=O)c2sccc2C)C1 (stereo unspecified),nt,nt,nt,96,0,nt
